# Experiments:
# Histone H3.2 [1] = target: Histone H3.2 (UniProt P84233); assay: cross-link between two proteins; cross-linking mass spectrometry
# Histone H3.2 [2] = target: Histone H3.2 (UniProt P84233); assay: cross-linking mass spectrometry
# Histone H4 = Histone H4 (UniProt P62799); assay: cross-linking mass spectrometry
# [3] = target: Transcription elongation factor A protein 1 (UniProt P23193); assay: cross-link between two proteins; cross-linking mass spectrometry
# Histone H2A type 1 [4] = target: Histone H2A type 1 (UniProt P06897); assay: cross-linking mass spectrometry
# [5] = target: DNA-directed RNA polymerase II subunit RPB7 (UniProt P62487); assay: cross-link between two proteins; cross-linking mass spectrometry
# Histone H2A type 1 [6] = target: Histone H2A type 1 (UniProt P06897); assay: as above
# Histone H2B 1.1 = Histone H2B 1.1 (UniProt P02281); assay: as above
# [7] = target: Transcription elongation factor SPT4 (UniProt P63272); assay: cross-link between two proteins; cross-linking mass spectrometry; two-hybrid or complementation screen
substance,measurement,setting,value
"DNA-directed RNA polymerase II subunit RPB7, P62487",listed as a hit,Histone H3.2 [1],yes
"Histone H2A type 1, P06897",listed as a hit,Histone H3.2 [2],yes
same,listed as a hit,Histone H4,yes
same,listed as a hit,[3],yes
"Histone H2B 1.1, P02281",listed as a hit,Histone H2A type 1 [4],yes
same,listed as a hit,Histone H3.2 [2],yes
same,listed as a hit,Histone H4,yes
"Histone H4, P62799",listed as a hit,Histone H3.2 [1],yes
"Transcription elongation factor A protein 1, P23193",listed as a hit,Histone H3.2 [1],yes
"Transcription elongation factor SPT5, O00267",listed as a hit,[5],yes
same,listed as a hit,Histone H2A type 1 [6],yes
same,listed as a hit,Histone H2B 1.1,yes
same,listed as a hit,Histone H3.2 [1],yes
same,listed as a hit,[7],yes

# Reference: paper PMC11062913
